Reference: PubChem BioAssay (Tox21)
Results filed as inconclusive are left out. A call without a number means that no potency is given here. The source made the active and inactive calls. The call rests on the fitted dose curve; in most records, active means well fitted cell-killing curve with a large enough effect in the repeat runs; inconclusive means weak or mixed curves, or effect the other way; inactive means no such curve, though single readings can be large or run the other way.

assay: qHTS assay to identify small molecule antagonists of the vitamin D receptor (VDR) signaling pathway - cell viability counter screen (AID 743225); conditions: VDR-bla HEK293T viability, CellTiter-Glo luminescence, 16 h; series mostly up to 61 µM; further: nearly all actives have a fitted effect of over 50% in size
In short: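 Parallel cytotoxicity test: VDR-UAS-bla HEK 293T, 3 nM (final) 1-alpha,25-dihydroxyvitamin D3 with test compound, 16 h, 37C. Endpoint is CellTiter-Glo luminescence in the same wells.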
Potency means the concentration at half of the fitted maximal effect.

Compound | Potency
CCOC(=O)[C@H](CCc1ccccc1)N[C@H]1CCc2ccccc2N(CC(=O)O)C1=O | 21.3 µM (active)
CC(=O)c1c(C)c([N+](=O)[O-])c(C(C)(C)C)c([N+](=O)[O-])c1C | inactive
CC(C)NCC(O)c1cc(O)cc(O)c1 (configuration not stated) | inactive
Cc1ncsc1CCO | inactive
Cc1cccc(C(C)(C)C)c1O | inactive
O=C(O)c1cccc(N(Cc2cccnc2)c2ccc(OC(F)F)c(OC(F)F)c2)c1 | inactive
NC(N)=NN=C(/C=C/c1ccc([N+](=O)[O-])o1)/C=C/c1ccc([N+](=O)[O-])o1 | 10.7 µM (active)
CCCCCCc1ccc(N)cc1 | inactive
CN(C)C/C=C(/c1ccc(Br)cc1)c1cccnc1 | inactive
N=C(N=C(N)N)N1CCOCC1 | inactive
CCOc1cc(OCC)c(C(=O)CCC(=O)O)cc1OCC | inactive
Oc1ccc(O)c2c(O)cccc12 | inactive
CCOc1nc2cccc(C(=O)O)c2n1Cc1ccc(-c2ccccc2-c2nn[nH]n2)cc1 | inactive
SC1CCCC1 | inactive
CCN(CC)CCOC(=O)C1(c2ccccc2)CCCC1 | inactive
CC(C(=O)O)c1ccc(-c2ccccc2)c(F)c1 (configuration not stated) | inactive
CCCCCCCCCCCCC(=O)O | inactive
CCCCCCCCCCCCCCCBr | inactive
C1=Cc2ccccc2C1 | inactive
CCN(CC)CCNC(C(=O)OCCC(C)C)c1ccccc1 (configuration not stated) | inactive
CC(C)(C)C1CCCCC1O (configuration not stated) | inactive
OCC1CC2CC1C1CCC(CO)C21 (configuration not stated) | inactive
